Article PMC9911399, “Two distinct binding modes provide the RNA-binding protein RbFox with extraordinary sequence specificity”
Where a chain is given by its changes, count along the chain named. In all, about 16,000 sequences were measured (“ka relative to ugcaugu”: median about 0.096, highest 2% from about 0.35 on). The sample holds the highest values, similar sequences and a random draw of the others, so the mix is not that of the screen.

T1: RBFOX1 RRM RbFoxmut (Fox-RRM*) (Homo sapiens, UniProt Q9NWB1 109-208, R118D;E147R;N151S;E152T)
T1 sequence: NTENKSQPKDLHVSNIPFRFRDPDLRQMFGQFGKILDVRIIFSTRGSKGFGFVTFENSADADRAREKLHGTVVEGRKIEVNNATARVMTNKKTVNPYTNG

B1: GAGCUUG (DNA:RNA)
RNA: GGGAGACCGGAAUUCAGAUUGUCCGAGCUUGUUAAAUCCCGUCGUAGCCACCA
DNA 1: CAATCTGAATTCCGGTCTCCC
DNA 2: TGGTGGCTACGACGGGATT
B2: UGUGGCA (DNA:RNA)
RNA: GGGAGACCGGAAUUCAGAUUGUCCUGUGGCAUUAAAUCCCGUCGUAGCCACCA
DNA 1: CAATCTGAATTCCGGTCTCCC
DNA 2: TGGTGGCTACGACGGGATT
B3: CUAUUUC (DNA:RNA)
RNA: B1 RNA with G25C, A26U, G27A, C28U, G31C
DNA 1: CAATCTGAATTCCGGTCTCCC
DNA 2: TGGTGGCTACGACGGGATT
B4: AGUCAAC (DNA:RNA)
RNA: B2 RNA with U25A, G28C, G29A, C30A, A31C
DNA 1: CAATCTGAATTCCGGTCTCCC
DNA 2: TGGTGGCTACGACGGGATT
B5: AAUGCAG (DNA:RNA)
RNA: B1 RNA with G25A, G27U, C28G, U29C, U30A
DNA 1: CAATCTGAATTCCGGTCTCCC
DNA 2: TGGTGGCTACGACGGGATT
B6: GUUCAUC (DNA:RNA)
RNA: B1 RNA with A26U, G27U, U29A, G31C
DNA 1: CAATCTGAATTCCGGTCTCCC
DNA 2: TGGTGGCTACGACGGGATT
B7: UUGCGUC (DNA:RNA)
RNA: B1 RNA with G25U, A26U, U29G, G31C
DNA 1: CAATCTGAATTCCGGTCTCCC
DNA 2: TGGTGGCTACGACGGGATT
B8: GUGCAGA (DNA:RNA)
RNA: B1 RNA with A26U, U29A, U30G, G31A
DNA 1: CAATCTGAATTCCGGTCTCCC
DNA 2: TGGTGGCTACGACGGGATT
B9: UUGCAUC (DNA:RNA)
RNA: B1 RNA with G25U, A26U, U29A, G31C
DNA 1: CAATCTGAATTCCGGTCTCCC
DNA 2: TGGTGGCTACGACGGGATT
B10: GUGCAUA (DNA:RNA)
RNA: B1 RNA with A26U, U29A, G31A
DNA 1: CAATCTGAATTCCGGTCTCCC
DNA 2: TGGTGGCTACGACGGGATT
B11: UUGCAUA (DNA:RNA)
RNA: B1 RNA with G25U, A26U, U29A, G31A
DNA 1: CAATCTGAATTCCGGTCTCCC
DNA 2: TGGTGGCTACGACGGGATT
B12: UUGCAUG (DNA:RNA)
RNA: B1 RNA with G25U, A26U, U29A
DNA 1: CAATCTGAATTCCGGTCTCCC
DNA 2: TGGTGGCTACGACGGGATT
B13: GUGCAUC (DNA:RNA)
RNA: B1 RNA with A26U, U29A, G31C
DNA 1: CAATCTGAATTCCGGTCTCCC
DNA 2: TGGTGGCTACGACGGGATT
B14: UUGCAGA (DNA:RNA)
RNA: B1 RNA with G25U, A26U, U29A, U30G, G31A
DNA 1: CAATCTGAATTCCGGTCTCCC
DNA 2: TGGTGGCTACGACGGGATT
B15: GCGUGCA (DNA:RNA)
RNA: B2 RNA with U25G, G26C, U27G, G28U
DNA 1: CAATCTGAATTCCGGTCTCCC
DNA 2: TGGTGGCTACGACGGGATT
B16: UCUUGCA (DNA:RNA)
RNA: B2 RNA with G26C, G28U
DNA 1: CAATCTGAATTCCGGTCTCCC
DNA 2: TGGTGGCTACGACGGGATT
B17: GUGCAUG (DNA:RNA)
RNA: B1 RNA with A26U, U29A
DNA 1: CAATCTGAATTCCGGTCTCCC
DNA 2: TGGTGGCTACGACGGGATT
B18: ACGUAGU (DNA:RNA)
RNA: B1 RNA with G25A, A26C, C28U, U29A, U30G, G31U
DNA 1: CAATCTGAATTCCGGTCTCCC
DNA 2: TGGTGGCTACGACGGGATT
B19: CAACGCA (DNA:RNA)
RNA: B2 RNA with U25C, G26A, U27A, G28C
DNA 1: CAATCTGAATTCCGGTCTCCC
DNA 2: TGGTGGCTACGACGGGATT
B20: UGUAUAC (DNA:RNA)
RNA: B2 RNA with G28A, G29U, C30A, A31C
DNA 1: CAATCTGAATTCCGGTCTCCC
DNA 2: TGGTGGCTACGACGGGATT
B21: UUCCAAG (DNA:RNA)
RNA: B1 RNA with G25U, A26U, G27C, U29A, U30A
DNA 1: CAATCTGAATTCCGGTCTCCC
DNA 2: TGGTGGCTACGACGGGATT
B22: AUCGUGG (DNA:RNA)
RNA: B1 RNA with G25A, A26U, G27C, C28G, U30G
DNA 1: CAATCTGAATTCCGGTCTCCC
DNA 2: TGGTGGCTACGACGGGATT
B23: CGUUUCG (DNA:RNA)
RNA: B2 RNA with U25C, G28U, G29U, A31G
DNA 1: CAATCTGAATTCCGGTCTCCC
DNA 2: TGGTGGCTACGACGGGATT
B24: CAAAACG (DNA:RNA)
RNA: B1 RNA with G25C, G27A, C28A, U29A, U30C
DNA 1: CAATCTGAATTCCGGTCTCCC
DNA 2: TGGTGGCTACGACGGGATT
B25: GAGAGGA (DNA:RNA)
RNA: B1 RNA with C28A, U29G, U30G, G31A
DNA 1: CAATCTGAATTCCGGTCTCCC
DNA 2: TGGTGGCTACGACGGGATT
B26: CUAUGAG (DNA:RNA)
RNA: B1 RNA with G25C, A26U, G27A, C28U, U29G, U30A
DNA 1: CAATCTGAATTCCGGTCTCCC
DNA 2: TGGTGGCTACGACGGGATT
B27: CGAUGAG (DNA:RNA)
RNA: B2 RNA with U25C, U27A, G28U, C30A, A31G
DNA 1: CAATCTGAATTCCGGTCTCCC
DNA 2: TGGTGGCTACGACGGGATT
B28: GAUUGAG (DNA:RNA)
RNA: B1 RNA with G27U, C28U, U29G, U30A
DNA 1: CAATCTGAATTCCGGTCTCCC
DNA 2: TGGTGGCTACGACGGGATT
B29: GUAUGAG (DNA:RNA)
RNA: B1 RNA with A26U, G27A, C28U, U29G, U30A
DNA 1: CAATCTGAATTCCGGTCTCCC
DNA 2: TGGTGGCTACGACGGGATT
B30: GGAUGAG (DNA:RNA)
RNA: B1 RNA with A26G, G27A, C28U, U29G, U30A
DNA 1: CAATCTGAATTCCGGTCTCCC
DNA 2: TGGTGGCTACGACGGGATT
B31: GAAUGAG (DNA:RNA)
RNA: B1 RNA with G27A, C28U, U29G, U30A
DNA 1: CAATCTGAATTCCGGTCTCCC
DNA 2: TGGTGGCTACGACGGGATT

Molecular target: T1, RBFOX1 RRM RbFoxmut (Fox-RRM*)
Test: EMSA; HiTS-Eq, 1 nM pool, 10 min; buffer printed only for the single-RNA assays: 10 mM Tris pH 7.5, 150 mM NaCl, 3.4 mM EDTA, 0.001% NP-40, 30 C
Details: tags: His6 N-terminal (pET28a); label: 5' 32P
Summary of the method: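 Purified wild-type or mutant RbFox RRM at increasing concentrations was equilibrated with 1 nM of 5′-radiolabelled RNA carrying 7 randomized nucleotides for 10 min in 50 µL. Unbound RNA was separated by 8% native PAGE and sequenced. Relative association constants came from read-count changes of each RNA species compared with the control reaction, normalised to the cognate motif.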

Binder | binding signal
B1 | 0.253 KA relative to UGCAUGU
B2 | 0.136 KA relative to UGCAUGU
B3 | 0.0582 KA relative to UGCAUGU
B4 | 0.0571 KA relative to UGCAUGU
B5 | 0.103 KA relative to UGCAUGU
B6 | 0.0631 KA relative to UGCAUGU
B7 | 0.126 KA relative to UGCAUGU
B8 | 0.12 KA relative to UGCAUGU
B9 | 0.432 KA relative to UGCAUGU
B10 | 0.153 KA relative to UGCAUGU
B11 | 0.23 KA relative to UGCAUGU
B12 | 0.909 KA relative to UGCAUGU
B13 | 0.566 KA relative to UGCAUGU
B14 | 0.108 KA relative to UGCAUGU
B15 | 0.225 KA relative to UGCAUGU
B16 | 0.205 KA relative to UGCAUGU

Binder | binding signal
B17 | 1.39 KA relative to UGCAUGU
B18 | 0.15 KA relative to UGCAUGU
B19 | 0.161 KA relative to UGCAUGU
B20 | 0.114 KA relative to UGCAUGU
B21 | 0.0952 KA relative to UGCAUGU
B22 | 0.124 KA relative to UGCAUGU
B23 | 0.17 KA relative to UGCAUGU
B24 | 0.0837 KA relative to UGCAUGU
B25 | 0.0596 KA relative to UGCAUGU
B26 | 0.107 KA relative to UGCAUGU
B27 | 0.133 KA relative to UGCAUGU
B28 | 0.183 KA relative to UGCAUGU
B29 | 0.513 KA relative to UGCAUGU
B30 | 0.225 KA relative to UGCAUGU
B31 | 0.983 KA relative to UGCAUGU
